Source: PubChem BioAssay
LANA-H2A inh – blocks KSHV LANA binding to histone H2A/H2B; actives 0.6% (n = 320,000); inhibition, % (test concentration not listed); Q9QR71; cell-free LANA-H2A/H2B peptide, fluorescence polarization; AID 2629; in the data active means inhibition mostly above about 10%, no sharp cut-off; inactive means mostly below about 6.7%
ALR H2O2 inh – blocks human ALR sulfhydryl oxidase activity; inhibition, % (concentration not given with the values); actives 3.8% (n = 290,000); purified ALR, DTT oxidation, H2O2 HRP-luminol luminescence; P55789;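 active means mean replicate inhibition above about 79%, with every replicate also reaching it, limit read from the data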
ABHD5-PLIN5 inh – blocks binding of human ABHD5 to perilipin-5; actives 0.78% (n = 360,000); Split G. princeps luciferase complementation, luminescence, 4 h; Q00G26+Q8WTS1; inhibition, % at 4 µM;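 active means inhibition above the mean inhibition across every tested compound plus 3 SD, cut at about 22% in these data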;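 further: 0% = DMSO only wells and the 100% control is not disclosed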
Rtt109 Vps75 – inhibitors of Candida albicans Rtt109/Vps75 histone acetyltransferase. actives 0.16% (n = 330,000). AID 540336. Q5AAJ8. purified Rtt109/Vps75, ThioGlo CoA-SH fluorescence, 4 h. inhibition, % at 34.9 µM;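 active means inhibition of at least 50% in every replicate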
Target sequence (Q5AAJ8 whole entry, looked up): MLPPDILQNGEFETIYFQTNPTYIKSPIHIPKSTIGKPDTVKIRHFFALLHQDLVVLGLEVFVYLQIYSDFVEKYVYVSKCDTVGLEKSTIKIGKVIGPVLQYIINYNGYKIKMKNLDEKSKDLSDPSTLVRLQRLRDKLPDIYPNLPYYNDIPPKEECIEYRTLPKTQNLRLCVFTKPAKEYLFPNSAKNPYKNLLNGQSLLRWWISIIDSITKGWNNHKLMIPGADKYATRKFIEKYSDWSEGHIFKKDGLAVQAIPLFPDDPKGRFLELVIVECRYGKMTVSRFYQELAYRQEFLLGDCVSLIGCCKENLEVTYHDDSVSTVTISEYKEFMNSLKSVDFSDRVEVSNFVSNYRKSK
rCAG binder – r(CAG) repeat RNA binding; inhibition, % at 3 µM; AID 651821; actives 1.3% (n = 370,000); TO-PRO-1 dye displacement fluorescence;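 active means inhibition above the plate cutoff, the mean of all test compounds on that plate plus 3 SD, cut at about 35% in these data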;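 further: 0% = DMSO alone and 100% = 100 µM mitoxantrone as full dye displacement; higher means more dye released from RNA so lower well fluorescence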
PRMT1 FP inh – blocks human protein arginine methyltransferase 1 | AID 652257 | recombinant PRMT1, activity-based probe fluorescence polarization | Q99873 | inhibition, % at 2.79 µM | actives 1.3% (n = 370,000);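 active means inhibition above about 21% made by adding two undisclosed values, limit read from the data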
Target sequence (Q99873 whole entry, looked up): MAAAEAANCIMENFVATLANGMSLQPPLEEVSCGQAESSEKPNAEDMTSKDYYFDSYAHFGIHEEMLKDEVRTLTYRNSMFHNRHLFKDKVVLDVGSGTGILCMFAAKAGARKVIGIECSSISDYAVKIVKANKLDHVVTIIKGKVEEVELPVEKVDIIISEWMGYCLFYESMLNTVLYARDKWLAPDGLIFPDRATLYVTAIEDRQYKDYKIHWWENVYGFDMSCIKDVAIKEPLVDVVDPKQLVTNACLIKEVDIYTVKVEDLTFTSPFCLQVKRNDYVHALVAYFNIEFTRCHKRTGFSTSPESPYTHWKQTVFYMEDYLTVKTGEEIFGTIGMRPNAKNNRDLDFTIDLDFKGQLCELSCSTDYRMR
rCAG bind conf – r(CAG) RNA repeat binding, confirmation | shares compounds with rCAG binder | TO-PRO-1 dye displacement fluorescence | inhibition, % at 3 µM | actives 70% (n = 4,300);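 active means inhibition above a per-plate cutoff, the mean inhibition of sample wells plus 3 SD, cut at about 35% in these data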;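 further: loss of TO-PRO-1 fluorescence as compound displaces dye from 1x1 AA loop RNA; 0% = DMSO only wells and 100% = 100 µM mitoxantrone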
dCAG dye counter – DNA CAG dye complex inhibition counter-screen; actives 94% (n = 4,300); AID 652068; shares compounds with rCAG binder; d(CAG) DNA oligo TO-PRO-1 dye displacement, fluorescence; inhibition, % at 3 µM;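 active means inhibition above its plate's cutoff, the mean test-well inhibition plus 3 SD, cut at about 4.8% in these data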;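 further: 0% = DNA dye mix with DMSO and 100% = 100 µM mitoxantrone; hits displace the dye from DNA and so lower well fluorescence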
DNA CAG DR – disrupts DNA CAG TO-PRO-1 complex in dose response | shares compounds with rCAG binder | DNA CAG/GTC duplex TO-PRO-1 dye displacement fluorescence | IC50, µM | actives 20% (n = 250) | AID 686960; in the data active means IC50 below about 10 µM
The depositor's hits bear a star; . = no result shown. Only some compounds are listed: those with a hit (about 5.9% of all), similar ones and a draw of the others.

SMILES	LANA-H2A inh	ALR H2O2 inh	ABHD5-PLIN5 inh	Rtt109 Vps75	rCAG binder	PRMT1 FP inh	rCAG bind conf	dCAG dye counter	others
O=C(OCN1C(=O)c2ccccc2C1=O)c1ccc(Cl)nc1	10.0	.	-4.6	16.0	-2.2	0.5	.	.
COc1cc(/C=N/NC(=O)c2cnn3c(C)cc(-c4ccccc4)nc23)ccc1O	-3.9	37.1	1.2	3.1	7.8	0.6	.	.
C=CCC12C[C@@]3(O[C@H](c4ccc(C(F)(F)F)cc4)N=C3C[C@H](c3ccc(OC)cc3)[C@H]1C)N(Cc1ccc3c(c1)OCO3)C2=O	.	.	.	.	7.2	-0.7	.	.
Cc1ccc(S(=O)(=O)N2[C@@H](c3ccc(C(C)(C)C)cc3)C(C(=O)O)=CC[C@H]2c2ccc3c(c2)OCO3)cc1	-1.8	.	2.1	2.0	82.6*	-2.1	81.7*	46.4*
CC1(C(=O)NS(=O)(=O)c2cccc(C#N)c2)CCN1C(=O)Cc1ccc(-c2ccccc2)cc1 (stereo not drawn)	.	.	4.8	.	41.3*	-0.6	44.0*	11.4*
Nc1nc2c(c(=O)[nH]1)C(c1ccccc1)C1=C(N2)c2ccccc2C1=O (stereo not drawn)	6.2	8.5	6.9	1.9	61.8*	2.0	32.1	26.6*
COC(=O)C1CN(Cc2cn(Cc3ccccc3)nn2)CCS(=O)(=O)N1Cc1ccccc1 (stereo not drawn)	.	.	.	.	0.5	-0.7	.	.
CC1(C(=O)NS(=O)(=O)Cc2cccc(Cl)c2)CCN1C(=O)C/C=C/c1ccccc1 (stereo not drawn)	.	.	-2.5	.	39.0*	-0.4	35.5*	8.3*
O=C1Nc2ccc(Br)cc2C12NNc1ccccc1O2 (stereo not drawn)	-9.0	-6.7	5.0	-1.4	61.3*	6.8	57.9*	47.5*
Cc1ccc(OCC(=O)Nc2cc(C(=O)O)cc(C(=O)O)c2)cc1C	3.1	4.7	0.6	1.0	6.6	16.2	.	.
C#CCNC(=O)C[C@@H]1C(=O)N2CCCC3=C2[C@@]1(C(=O)OCC)CCC3	.	.	.	.	34.9*	5.7	0.0	-1.3
CCCCNC(=O)c1nc(C2CCN(S(=O)(=O)c3csc(C(=O)O)c3)CC2)oc1-c1ccccc1	.	.	0.7	.	44.2*	-3.2	39.4*	11.3*	DNA CAG DR=>29.9
Cc1ccc(C2(C)NC(=O)N(CC(=O)Nc3ccc(S(=O)(=O)Nc4nccs4)cc3)C2=O)cc1 (stereo not drawn)	-0.8	96.0*	-7.7	0.2	51.2*	7.2	31.1	12.0*
COc1ccccc1OCC(=O)Nc1ccc(C(=O)Nc2ccccc2C(=O)O)cc1	.	.	6.4	.	58.1*	-0.7	64.7*	22.8*
CC(C)c1c(C(=O)Nc2ccccc2)c(-c2ccccc2)c(-c2ccc(F)cc2)n1CC[C@@H](O)C[C@@H](O)CC(=O)O	.	.	-2.2	.	37.4*	-3.3	36.2*	9.9*
O=C(CCN1C(=O)S/C(=C/c2ccccc2)C1=O)Nc1ccc(C(=O)O)c(O)c1	1.4	5.2	0.9	2.3	63.2*	5.1	41.3*	15.0*
CC(C)CN(C#N)c1nc(N2CCOCC2)nc(N2CCOCC2)n1	0.1	-8.7	2.3	15.3	-8.3	1.7	.	.
O=C(OC12CCCN(C1)/C(=C/c1ccncc1)C2)c1ccccc1 (stereo not drawn)	.	.	.	.	2.9	-0.8	.	.
COc1ccc(/C=N/NC(=O)c2nn(-c3ccc(Cl)cc3)c(=O)c3c(N)scc23)cc1	-1.8	28.6	-25.8	1.4	42.2*	23.9*	27.2	17.9*
C[C@@H]1ON(C)[C@H]2C[C@H]3c4[nH]c5cccc(-c6ccccc6)c5c4CCN3C[C@@H]12	.	.	.	.	6.7	0.5	.	.
Cc1cc(NS(=O)(=O)c2ccc(NC(=O)/C=C/c3cccc(Cl)c3)cc2)no1	9.4	5.9	-2.8	5.6	61.3*	-1.5	49.4*	17.3*
Cn1c2ccccc2c2cc(C(=O)NNC(=O)CCl)sc21	-1.6	35.5	-5.6	6.1	7.2	8.2	.	.
Cc1ccc(NNC2CC(=O)N(c3cccc(Cl)c3)C2=O)cc1 (stereo not drawn)	.	.	0.1	-3.6	25.1	8.7	.	.
CC[C@@]1(c2ccc(C)cc2)C(=O)N(C(=O)OC)N1C(=O)OC	.	.	.	.	0.6	2.0	.	.
CCOC(=O)c1sc(N)c(C(N)=O)c1C	5.4	-4.3	-4.6	1.3	-2.9	-0.2	.	.
SMILES	LANA-H2A inh	ALR H2O2 inh	ABHD5-PLIN5 inh	Rtt109 Vps75	rCAG binder	PRMT1 FP inh	rCAG bind conf	dCAG dye counter	others
O=C(COC(=O)/C=C/c1cccc(F)c1)NC1CCCCC1	.	.	2.9	.	1.3	-2.8	.	.
O=S1(=O)c2ccccc2N=NN1Cc1ccc(Cl)cc1	-1.3	-1.0	-3.4	1.3	23.7	6.4	.	.
C[C@@H]1CN([C@@H](C)CO)C(=O)c2ccccc2-c2ccccc2CO[C@@H]1CN(C)Cc1ccc(Cl)c(Cl)c1	.	.	.	.	7.3	-0.5	.	.
COc1ccc(NC2CC(=O)N(c3ccccc3)C2=O)cc1 (stereo not drawn)	1.9	.	-5.0	-6.7	1.8	-0.5	.	.
Cc1ccc(-n2c(SCC(=O)NNC(=S)Nc3ccccc3)nc3ccccc3c2=O)cc1	4.3	-2.8	-8.3	14.5	55.4*	9.1	42.2*	18.2*
O=C(CCc1ccccc1)Nc1cc(NC(=O)CCc2ccccc2)cc(C(=O)O)c1	-7.8	1.5	2.5	15.6	40.3*	0.6	26.8	4.2
O=C(NNc1nc2ccc(Cl)cc2s1)c1cc(-c2cccs2)nc2ccccc12	7.9	-1.3	-18.0	-2.1	54.8*	-3.7	50.3*	24.6*
Cc1c(OCc2nn[nH]n2)ccc2c3c(c(=O)oc12)CCC(C)C3 (stereo not drawn)	-0.7	98.5*	0.4	-2.2	42.2*	-0.3	23.2	4.7*
Cc1noc(NS(=O)(=O)c2ccc(N/C=C\C(=O)c3ccc(F)cc3)cc2)c1C	-3.3	12.4	-0.5	32.6	36.2*	1.7	43.0*	7.9*
N=C1/C(=C\c2ccc(-c3cccc(Cl)c3)o2)C(=O)N=C2SC=C(c3ccccc3)N12	-5.3	-8.6	-9.9	0.6	64.6*	1.3	65.9*	41.0*
COc1ccc(-c2cc(C3CCN(c4cc(Cl)nc(N)n4)CC3)[nH]n2)cc1	-0.1	11.7	0.7	2.3	-0.7	-5.3	.	.
COC(=O)[C@]12C[C@H](CC(=O)NCc3cccs3)C(=O)N(Cc3ccccc3)C1=C[C@H](C1CCCC1)O[C@@H]2C	.	.	.	.	3.5	4.6	.	.
O=C1NC[C@H](CCCCN2C[C@H](Cc3ccc(O)cc3)N(CCc3ccc(O)cc3)C(=O)C2=O)N(Cc2ccccc2)C1=O	.	.	0.0	.	5.6	4.2	.	.
